Compounds with a hit are over-represented: about 19% of the library has one in this group of screens.
TDP1 cell CPT: DT40-hTDP1 cell growth loss with CPT. Potency, µM (doses to about 46.2 µM), for inactives: at the highest dose activity change, negative = growth inhibition, actives largely listed as inhibitors. hit rate 12% among 420,000. chicken DT40 Tdp1-/-;hTDP1 cells + 20 nM CPT, ATP luminescence, 48 h; also: potency is read from the fitted curve at half-maximal effect; nearly all actives have a fitted effect of over 55% in size
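Cell growth measured by CellTiter-Glo luminescence after a minimum 48 h, 37 C compound exposure with 20 nM CPT in Tdp1-knockout DT40 cells stably expressing hTDP1, seeded 400/well; qHTS titration format.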
DT40 TDP1 no CPT: qHTS for Inhibitors of human tyrosyl-DNA phosphodiesterase 1 (TDP1): qHTS in cells in absence of CPT | hit rate 15% among 420,000 | DT40 Tdp1-/- hTDP1 cells, no CPT, ATP luminescence, 48 h | Potency, µM (top dose mostly 46.2 µM), without a hit: at the highest dose activity change, negative = growth inhibition, usual class: inhibitors; also: potency is read from the fitted curve at half-maximal effect; nearly all actives have a fitted effect of over 55% in size
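Compound effects on proliferation are scored in DT40 Tdp1-/-;hTDP1 cells in the absence of CPT. ATP levels (CellTiter-Glo luminescence) are recorded after a ≥48 hr, 37 °C incubation.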
HT1080 IDH1KD tx: toxicity to HT-1080 IDH1 knockdown cells (counter line); Potency, µM (top dose mostly 46.1 µM), without a hit: at the highest dose activity, negative = toxicity, hits mostly cytotoxic; HT-1080 IDH1 knockdown viability, ATP luminescence, 48 h; hit rate 2% among 360,000;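 also: potency is read from the fitted curve at half-maximal effect; 0% = DMSO wells and -100% = cell-free medium wells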
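After a 2 h attachment period, IDH1KD HT-1080 cells took pin-transferred compound for 48 h at 37 °C; ATP-based luminescence after 10 min room-temperature reagent incubation reported viability.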
IL1B secr inh: inflammasome signaling inhibition, IL-1 beta readout; THP-1 LPS/ATP IL-1B secretion, AlphaLISA, 16 h; active compounds read low; activity change, % at 57.5 µM; hit rate 4.7% among 360,000; AID 743279; in the data active = activity change below about -50%; inconclusive = mostly about -30% to -49%
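THP-1 cells pretreated 1 hr with compounds (up to 57.5 uM final), then stimulated with LPS (250 ng/mL final) plus ATP (1.25 mM final); secreted IL-1B measured by AlphaLISA after 16 hr, decreased signal indicating inhibition.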
HT1080NT lethal: kills 2HG-producing HT-1080-NT fibrosarcoma cells; HT-1080-NT fibrosarcoma viability, CellTiter-Glo ATP luminescence, 48 h; Potency, µM (doses to about 46.1 µM), without a hit: at the top dose activity, negative = less viability, most hits filed as cytotoxic; hit rate 1.6% among 360,000;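 also: NT is the 2HG producing partner of a matched IDH1 knockdown line; potency is read from the fitted curve at half-maximal effect; 0% = DMSO-treated cells and -100% = media-only wells without cells; nearly all actives have a fitted effect of over 55% in size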
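750 cells/well, RPMI + 5% FBS; 2 h settle, compound pin-transfer, 48 h at 37 degrees C. CellTiter-Glo 10 min RT, luminescence. Normalized to DMSO and media-only wells.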
Active calls of the source: *; i = inactive; ? = inconclusive; / = no result shown; ! = not confirmed by another sample; [ ] = dose if it differs, or a comment. Unless noted, calls follow the shape of the dose curve; as a rule, active = well fitted curve in the direction sought with a large enough effect; inconclusive = small, poorly fitted or top-dose-only effect, or another doubt; inactive = no such curve, though single readings can be large; an effect the other way counts as inactive or inconclusive. Unless noted, % is scaled to controls: 0 for no effect and ±100 for the full control effect.

SMILES	TDP1 cell CPT	DT40 TDP1 no CPT	HT1080 IDH1KD tx	IL1B secr inh	HT1080NT lethal
O=C(NCCCn1ccnc1)c1ccc(Br)o1	7.6%	12.2%	5.9%	-12.7	2.7%
Oc1ccccc1C=NNC(=S)NN=Cc1ccccc1O	5.17µM*	4.61µM*	?	86.8	?
Cc1ccccc1NC(=O)c1csc2c1CCCC2	5.8µM*	20.6µM*	?	-21.8	?
CCOc1cc(N2CCOCC2)c(OCC)cc1NC(=S)NCCCOC	-1.9%	-6.9%	23.7%	-3.2	23.9%
CCCCC(=O)NNC(=S)NC(=O)c1cccc([N+](=O)[O-])c1	23.1µM*	?	?	50.0	-20.7%
COc1cccc(Cn2c(=O)c(C)nc3cnc(OC)nc32)c1	-1.1%	-12.2%	/	/	/
CC12CCC(C(=NO)C1=NO)C2(C)C (centres undefined)	2.3%	-12.7%	7.3%	1.4	8.7%
COC(=O)c1cn([C@H]2C[C@@H](C(=O)N3CCCCCC3)N(Cc3ccsc3)C2)nn1	0.3%[9.04 µM]	-14.6%	/	/	/
CCc1ccc(CNC(=O)c2ccc3c(Cl)c4c(nc3c2)CCCC4)cc1	?	23.1µM*	/	/	/
O=C(O)CC/C(=N\NC(=O)CNC(=O)c1ccc(F)cc1)c1ccccc1	2.5%	5.2%	10.0%	0.0	8.9%
CCOC(=O)C1CCN(S(=O)(=O)c2ccc3c(c2)NC(=O)C(C)C(=O)N3)CC1 (centres undefined)	-12.0%	23.1µM*!	-6.5%	40.9	-0.8%
Cc1ccc(-c2n[nH]c3c2C(c2ccccc2Cl)N(c2ccc(C(=O)O)cc2)C3=O)cc1 (centres undefined)	-23.1%	?	/	/	/
Cn1c(=O)c2c(nc(CN3CCc4ccccc4C3)n2Cc2ccccc2F)n(C)c1=O	8.2µM*	6.51µM*	-2.2%	-62.6*	-0.9%
Cc1c(NS(=O)(=O)c2cccc(C(=O)N3CCC(C)CC3)c2)c(=O)n(-c2ccccc2)n1C	-11.0%	-22.7%	19.6%	-11.4	22.1%
COc1ccc(C(=O)C[n+]2cn(C(F)F)c3ccccc32)c(F)c1	?	20.6µM*	?	?	20.6µM*
Nc1nc(N(Cc2ccccc2)Cc2ccccc2)nc(C(F)(F)F)n1	-31.0%	-21.9%	?	-7.0	-54.7%
Cc1cccc(OCCSc2nc3ccc(NC(=O)c4cccs4)cc3s2)c1	16.4µM*	11.6µM*	/	/	/
C=CC[C@H]1C(C(=O)OCC)=CC[C@@H](c2ccccc2)N1S(=O)(=O)c1ccc(C)cc1	?	?	-23.3%	39.8	-9.0%
NS(=O)(=O)c1ccc(NC(=O)CN2CCN(S(=O)(=O)/C=C/c3ccccc3)CC2)cc1	-3.8%	-14.9%	0.6%	3.5	-0.1%
CCCc1c(C(=O)N/N=C/c2ccc3c(c2)OCO3)nnn1-c1nonc1N	-10.6%	-4.8%	2.5%	-1.0	-0.9%
COc1ccc(-c2cccc(N3CCN(c4ccccn4)CC3)n2)cc1OC	16.4µM*	18.4µM*	5.6%	28.8	4.8%
Cc1nc(NC(=O)c2ccccc2)sc1-c1cc(C(=O)O)nn1Cc1ccccc1	-0.3%	-3.4%	-11.0%	6.8	-19.2%
O=C(NC1CC1)c1cccc(Oc2ccccc2)c1	4.1%	-19.1%	-3.3%	-5.2	0.0%
O=S(=O)(c1ccc(Oc2ccc(Cl)cc2)c(S(=O)(=O)N2CCCCC2)c1)N1CCCCC1	?	14.6µM*	8.1%	12.8	11.9%
COc1cc(C(=O)N2CCC(c3nc4ccccc4s3)CC2)cc(OC)c1OC	?	20.6µM*	/	/	/
SMILES	TDP1 cell CPT	DT40 TDP1 no CPT	HT1080 IDH1KD tx	IL1B secr inh	HT1080NT lethal
OCC1OC(n2nc3ccccc3n2)C(O)C(O)C1O (centres undefined)	-7.8%	-13.0%	-3.1%[9.24 µM]	29.9	-12.6%
COc1ccc2c(c1)CCc1cnc(-n3ncc(C(=O)NC4CCOC4)c3C3CC3)nc1-2 (centres undefined)	-7.8%[9.04 µM]	?	/	/	/
O=C(Nc1ccc(Cl)cc1)C1CCCN(S(=O)(=O)c2ccc3[nH]c(=O)ccc3c2)C1 (centres undefined)	?	-20.1%	/	/	/
CC1CCc2cc(F)ccc2N1C(=O)CSc1nnc(-c2cccs2)n1C (centres undefined)	-13.4%	-9.7%	2.5%	-3.4	-0.7%
O=c1cc(-c2cccc(F)c2)[nH]c2ccccc12	1.03µM*	0.581µM*	1.46µM*	51.1	1.84µM*
N=c1c(S(=O)(=O)c2ccccc2)cc2c(=O)n3ccccc3nc2n1C1CCCC1	-2.0%	?	-9.0%	8.6	-2.5%
COc1cnn(-c2ccccc2)c(=O)c1SCc1ccc(Cl)c(Cl)c1	-20.4%	?	?	?	?
Cc1ccc(S(=O)(=O)N(C)C)cc1NC(=O)C(C)N(C)CCOc1ccc(Cl)cc1 (centres undefined)	?	29.1µM*	-20.9%	-7.3	-1.8%
CCNC1=C(Cl)C(=O)c2ccccc2C1=O	18.4µM*	23.1µM*	?	15.1	?
COc1cc(CCN(C(C)=O)C2C(=O)Nc3ccccc3N=C2c2ccc3c(c2)OCO3)cc(OC)c1 (centres undefined)	-24.1%	-24.6%	1.8%	?	4.5%
CCOC(=O)COc1ccccc1/C=N\NC(=O)c1cc2c(ccc3ccccc32)o1	-20.1%	?	5.6%	i	-0.1%
CC(C)(CO)CNC(=O)CCc1nnc(CCCc2ccccc2)o1	-7.5%	12.1%	-3.3%	-11.9	-4.0%
O=C(NCc1nnnn1-c1ccc(F)c(F)c1)c1ccc(S(=O)(=O)N2CCOCC2)cc1	-9.2%	-21.5%	-1.4%	1.2	-3.0%
Cc1ccc(S(=O)(=O)N2CCN(C(=O)c3cc(C4CC4)nc4c3cnn4C(C)C)CC2)cc1	?	4.11µM*	0.0%	?	-3.7%
C/C(=N\NC(=O)CC1N=C(Cc2ccccc2)NNC1=O)c1ccc(Br)cc1 (centres undefined)	?	?	-27.8%	7.8	-17.1%
COc1ccc(-c2noc(COc3cc(C)c(Br)c(C)c3)n2)cc1OC	-29.3%	-27.2%	/	/	/
CCOC(=O)N1CCC(N(CCOC)C(=O)Nc2ccc(Cl)cc2)CC1	?	14.6µM*	15.9%	0.0	13.4%
CCc1ccc(Cc2cnc(NC(=O)c3ccc4c(c3)CC(c3ccccc3)OC4=O)s2)cc1 (centres undefined)	?	18.4µM*	/	/	/
CCC(C)Sc1ccc([C@@H]2[C@@H]3C(=O)N(C)C(=O)[C@@H]3[C@]3(C(=O)OC)CCCCN23)cc1OC (some centres undefined)	?	18.4µM*	-15.4%	-0.2	1.8%
O=C(Nc1ccc(Oc2ccc(C(F)(F)F)cn2)c(Cl)c1)C1CC1	?	?	?	-29.2	?
C=CCNC(=O)c1ccc([N+](=O)[O-])c(Cl)c1	0.0%	-0.8%	2.5%	-8.0	4.2%
O=C(c1ccc([N+](=O)[O-])o1)N1CCc2ccccc2C1	20.6µM*	14.6µM*	-21.8%	-28.3	-1.9%
COc1ccc(Nc2c(-c3cc4ccccc4o3)nc3nc(C)cc(C)n23)cc1	?	?	-12.4%	10.3	-15.3%
COc1cccc(NC(=S)N2CCc3cc(OC)c(OC)cc3C2COc2ccc3c(C)cc(=O)oc3c2)c1 (centres undefined)	16.3%	-0.5%	1.7%	-16.6	-1.9%
COC(F)(F)C(Cl)Cl	0.8%	-4.5%	/	/	/

Compound activity deposited in PubChem by National Center for Advancing Translational Sciences (NCATS).
